Bioassay records deposited in PubChem BioAssay by National Center for Advancing Translational Sciences (NCATS).
The sample as a whole holds a higher share of hits than the screen did.
ALOX12 inh: Primary qHTS assay for inhibitors of human arachidonate 12S-lipoxygenase (ALOX12): Round 2; 580,000 tested, 1.1% active; purified 12hLO, xylenol orange hydroperoxide absorbance; Polyunsaturated fatty acid lipoxygenase ALOX12 (Homo sapiens), P18054; Potency, µM (doses to about 108 µM), for the others: at the highest dose activity change, negative = inhibition, most hits filed as inhibitors; note: potency is the fitted concentration of half-maximal effect
Target sequence (P18054 whole entry, looked up): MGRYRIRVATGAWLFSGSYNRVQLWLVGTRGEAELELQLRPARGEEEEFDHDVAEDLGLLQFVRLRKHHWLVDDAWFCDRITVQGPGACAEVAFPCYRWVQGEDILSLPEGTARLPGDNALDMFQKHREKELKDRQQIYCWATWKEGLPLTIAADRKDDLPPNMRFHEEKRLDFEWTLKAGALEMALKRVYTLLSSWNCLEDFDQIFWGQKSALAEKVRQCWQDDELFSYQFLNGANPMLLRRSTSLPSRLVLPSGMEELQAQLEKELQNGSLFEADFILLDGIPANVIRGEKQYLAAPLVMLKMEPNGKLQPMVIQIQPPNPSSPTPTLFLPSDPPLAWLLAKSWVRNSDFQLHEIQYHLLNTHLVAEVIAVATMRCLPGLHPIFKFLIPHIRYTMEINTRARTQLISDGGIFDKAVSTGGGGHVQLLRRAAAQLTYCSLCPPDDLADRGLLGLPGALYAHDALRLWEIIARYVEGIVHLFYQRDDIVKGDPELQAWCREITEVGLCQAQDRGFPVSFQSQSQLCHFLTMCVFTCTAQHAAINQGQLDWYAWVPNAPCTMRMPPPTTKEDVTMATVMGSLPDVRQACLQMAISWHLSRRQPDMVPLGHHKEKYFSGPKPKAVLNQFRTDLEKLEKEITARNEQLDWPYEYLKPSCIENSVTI
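Purified human 12hLO (150 nM final) in 25 mM Hepes, 0.01% Triton X-100, pH 7.0 was preincubated 15 min at room temperature with compound. Then 40 uM arachidonic acid was added, 30 min. Hydroperoxide was read by Fe-XO absorbance ratio 573/405 nm.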
TDP1 cell noCPT: qHTS for Inhibitors of human tyrosyl-DNA phosphodiesterase 1 (TDP1): qHTS in cells in absence of CPT; DT40 Tdp1-/- hTDP1 cells, no CPT, ATP luminescence, 48 h; Potency, µM (top dose mostly 46.2 µM), without a hit: at the top dose activity change, negative = growth inhibition, most hits filed as inhibitors; 420,000 tested, 15% active; note: potency is the fitted concentration of half-maximal effect; nearly all actives have a fitted effect of over 55% in size
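Camptothecin absent (DMSO only). Human TDP1-complemented DT40 knockout cells, 400 cells/well, 37 °C for minimum 48 hr; ATP measured via CellTiter-Glo, 30 min dark incubation, luminescence.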
IL1B secr inh: qHTS for Inhibitors of Inflammasome Signaling: IL-1-beta AlphaLISA Primary Screen; 360,000 tested, 4.7% active; THP-1 LPS/ATP IL-1B secretion, AlphaLISA, 16 h; hits give low values; AID 743279, 2014; activity change, % at 57.5 µM; in the data active = activity change below about -50%; inconclusive = mostly about -30% to -49%
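Secreted IL-1B measured by AlphaLISA bead assay after 16 h compound exposure of THP-1 cells; compounds (final up to 57.5 uM) added 1 h before LPS (250 ng/mL) and ATP (1.25 mM) stimulation; lower signal means less secretion.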
HT1080 IDH1KD tx: qHTS for induction of synthetic lethality in tumor cells producing 2HG: qHTS for the HT-1080-IDH1KD cell line | Potency, µM (series often up to 46.1 µM), without a hit: top-dose activity, negative = toxicity, usual class: cytotoxic | AID 686971, 2013 | HT-1080 IDH1 knockdown viability, ATP luminescence, 48 h | 360,000 tested, 2% active;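 note: potency is the fitted concentration of half-maximal effect; 0% = DMSO wells and -100% = cell-free medium wells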
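IDH1KD HT-1080 cells, 750/well, RPMI + 5% FBS; compound pinned after 2 h settling; 48 h, 37 °C; CellTiter-Glo luminescence; % activity normalised to DMSO and no-cell wells; curves fitted, classed by r2 and efficacy.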
HT1080-NT tox: qHTS for induction of synthetic lethality in tumor cells producing 2HG: qHTS for the HT-1080-NT fibrosarcoma cell line; HT-1080-NT fibrosarcoma viability, CellTiter-Glo ATP luminescence, 48 h; Potency, µM (doses to about 46.1 µM), for the others: top-dose activity, negative = less viability, hits mostly cytotoxic; 360,000 tested, 1.6% active; AID 686970, 2013;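 note: NT is the 2HG producing partner of a matched IDH1 knockdown line; potency is the fitted concentration of half-maximal effect; 0% = DMSO-treated cells and -100% = media-only wells without cells; nearly all actives have a fitted effect of over 55% in size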
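Viability by CellTiter-Glo luminescence after 48 h compound exposure at 37C of HT-1080-NT cells (750/well, RPMI, 5% FBS). % activity scaled between DMSO wells and medium-only wells, then curve-fitted and categorized by curve class.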
TDP1 cell CPT: qHTS for Inhibitors of human tyrosyl-DNA phosphodiesterase 1 (TDP1): qHTS in cells in presence of CPT; chicken DT40 Tdp1-/-;hTDP1 cells + 20 nM CPT, ATP luminescence, 48 h; Potency, µM (highest dose often 46.2 µM), for inactives: at the top dose activity change, negative = growth inhibition, actives largely listed as inhibitors; 420,000 tested, 12% active; note: potency is the fitted concentration of half-maximal effect; nearly all actives have a fitted effect of over 55% in size
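Chicken DT40 Tdp1-/- cells complemented with human TDP1, 400 cells/well, exposed to compounds plus 20 nM camptothecin for at least 48 h at 37 C; viability read as ATP content by CellTiter-Glo luminescence.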
Active calls of the source: *; ? = inconclusive; / = no result shown; [ ] = dose if it differs, or a comment. Unless noted, calls come from the whole dose curve; as a rule, active = well fitted curve in the direction sought with a large enough effect; inconclusive = small, poorly fitted or top-dose-only effect, or another doubt; inactive = no such curve, though single readings can be large; an effect the other way counts as inactive or inconclusive. Unless noted, % is set by controls: 0 for no effect and ±100 for the full control effect.

SMILES	ALOX12 inh	TDP1 cell noCPT	IL1B secr inh	HT1080 IDH1KD tx	HT1080-NT tox	TDP1 cell CPT
Cc1cc(Nc2ccccc2F)n2nc(-c3ccccc3)nc2n1	0.0%	?	/	/	/	?
CC1(C)Cc2ccccc2C(NNC(=O)c2ccccn2)=N1	0.0%	20.6µM*	75.4	?	-28.2%	18.4µM*
COc1ccc(OC)c(CNC(=O)c2ccc3c(c2)C(O)CCCCCN3C)c1 (stereo unspecified)	66.4%	/	/	/	/	/
CCCc1cc(=O)oc2cc(OCC(=O)c3ccc(OC)cc3)ccc12	-2.7%	/	/	/	/	/
CCC(C)n1c(SC(C)C#N)nc2ccccc2c1=O (stereo unspecified)	-3.1%	23.1µM*	22.1	-11.3%	0.8%	?
CCCCC(C)(O)C/C=C/[C@H]1[C@H](O)CC(=O)[C@@H]1CCCCCCC(=O)OC (stereo partly specified)	/	1.5µM*	/	/	/	?
CN(C)c1ncnc2c1ncn2[C@H]1CN(Cc2ccc(-c3ccccc3)cc2)C[C@@H](CO)O1	0.8%	14.6µM*	-5.3	2.8%	-0.6%	?
COc1ccc(C(=O)N2CCN(C(=O)c3cn(C)c4ccccc34)CC2)cc1OC	-6.2%	/	/	/	/	/
CCCCNC(=O)C1=C(N)C(C(=O)Nc2ccc(C)c(S(=O)(=O)N3CCCCC3)c2)SC1=Nc1ccc(C)cc1C (stereo unspecified)	-33.9%	23.1µM*	0.0	-25.5%	-13.7%	23.1µM*
Cc1cc(C(=O)N2CCN(Cc3ccccc3)CC2)c2ccccc2n1	28.8%	/	/	/	/	/
O=C(CSc1ccccn1)NC1CCCc2c1cnn2-c1ccccc1F (stereo unspecified)	-5.2%	16.4µM*	24.0	-4.6%	-3.7%	-26.3%
Nc1nc(N)c2[nH]cnc2n1	7.4%	8.2µM*	0.0	?	?	6.51µM*
CCSc1ccc([C@@H]2[C@H]3C(=O)N(CC)C(=O)[C@H]3[C@]3(C(=O)OC)CCCCN23)cc1	?	23.1µM*	8.2	4.5%	0.0%	?
C#CC[N+](C)(C)CC#Cc1ccc(Cl)cc1	-1.1%	-28.7%	-66.8*	?	?	-10.7%
CCOc1ccc2c(c1)-c1c(ssc1=S)C(C)(C)N2C(=O)c1ccco1	?	2.91µM*	-11.7	5.17µM*	4.61µM*	5.17µM*
COc1ccc2c(c1)-c1c(ssc1=S)C(C)(C)N2C(=O)CSC1=NCCS1	-22.2%	23.1µM*	-21.2	-21.7%	-4.4%	?
CNC(=O)[C@@H]1C[C@H](n2cc(CNC(=O)Nc3cccc(Cl)c3C)nn2)CN1	3.7%	/	/	/	/	/
Cc1cccc(C(=O)N2CCC3(CC2)CC(c2ccccc2)C(=O)N3C)c1C (stereo unspecified)	14.8%	/	/	/	/	/
COc1ccc(/C=C2\SC(=S)N(CCC(=O)NCCc3ccc(O)cc3)C2=O)cc1	19.1%	16.4µM*	-7.8	8.9%	-3.8%	?
CC(C(=O)NN=C(c1ccccc1)c1ccccc1)N1CCOCC1 (stereo unspecified)	2.0%	16.4µM*	3.0	7.2%	9.7%	?
CCOC(=O)c1cc(CC)sc1NC(=O)c1ccc(N2CCOCC2)c([N+](=O)[O-])c1	1.5%	-13.7%	?	4.9%	-0.5%[9.24 µM]	-0.5%
CN(C)CCOc1ncnc2c1oc1ccccc12	11.8%	-9.7%	-8.5	-17.2%	1.5%	1.1%
COc1ccc(Cl)cc1NC(=O)CSc1ccc2nnc(CCNS(=O)(=O)c3ccccc3)n2n1	-13.5%	?	/	/	/	18.4µM*
Cc1ccc(NC(=O)c2ncn(CCCNCCCc3ccccc3)n2)cc1C	-13.7%	20.6µM*	-28.2	?	-18.2%	?
CCNC(=O)C(=O)Nc1ccc2c(c1)N(S(=O)(=O)c1cccs1)CCC2	6.8%	?	21.0	-14.0%	0.2%	?
SMILES	ALOX12 inh	TDP1 cell noCPT	IL1B secr inh	HT1080 IDH1KD tx	HT1080-NT tox	TDP1 cell CPT
CCCc1cc(C(=O)Cc2ccc(F)cc2)c(O)cc1O	?	?	19.7	20.6µM*	23.1µM*	?
COCCNc1nc(SC)nc2sc3c(c12)CCN(C)C3	59.2%	-3.4%	0.0	-14.3%	-9.9%	-11.3%
CC1CCC(C(=O)Nc2ccc(Br)cc2)CC1 (stereo unspecified)	15.3%	/	/	/	/	/
O=C(CSc1ccc2c(c1)OCCCO2)NCc1ccc2c(c1)OCO2	3.5%	/	/	/	/	/
CCOC(=O)CC1(NC(=O)N2CCCC2c2cccs2)CCCCC1 (stereo unspecified)	11.1%	/	/	/	/	/
COCCn1c(C(C)C)nc2sc3ccccc3c(=O)c2c1=O	-1.4%	-27.0%	20.1	-0.3%	8.8%	-20.5%
Cc1cccc(C)c1OCC(=O)NCc1nncn1C	-20.8%	/	/	/	/	/
Nc1cccnc1S(=O)(=O)c1cccc(C(F)(F)F)c1	-5.5%	?	-15.0	-5.7%	-3.3%	?
COc1cccc(N2CCN(C(=O)CN(c3ccc(C)cc3)S(=O)(=O)c3c(C)n[nH]c3C)CC2)c1	-2.6%	?	0.1	-9.1%	-4.7%	-9.4%
OCCCn1c(C2CCCN2c2nc(-c3ccc(Cl)cc3)cs2)nc2cc(Cl)c(N3CCCCC3)cc21 (stereo unspecified)	-8.0%	?	22.7	3.6%	0.0%	?
CC(=O)Nc1cccc(NC(=O)c2cc3ccccc3o2)c1	-2.8%	20.6µM*	-3.2	-11.4%	-8.6%	16.4µM*
